Results filed as inconclusive are left out. Entries that show only a call come without a potency. Activity calls are given as the source filed them. Calls come from the whole dose curve; as a rule, active = well fitted inhibition curve with a large enough effect; inconclusive = small, poorly fitted or top-dose-only effect; inactive = flat fitted curve, though single readings scatter.
How the values were obtained:
Test in all cases: qHTS profiling for inhibitors of Plasmodium falciparum proliferation (AID 504749); note: nearly all actives have a fitted effect of over 60% in size
Conditions in all cases: P. falciparum in erythrocytes, SYBR Green DNA, 72 h; series mostly up to 28.7 µM
[1] = tested on: CP286
Summary of the method: (§1)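 Each compound contacts P. falciparum-infected red blood cells for 72 h at 37 C; lysis buffer (Tris, EDTA, saponin, Triton X, SYBR Green I) is added and fluorescence measured next morning; values normalized to controls.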

[2] = tested on: CP291
Summary of the method: as §1

[3] = tested on: CP297
Summary of the method: as §1

[4] = tested on: CP305
Summary of the method: as §1

[5] = tested on: CP315
Summary of the method: as §1

[6] = tested on: CP325
Summary of the method: as §1

[7] = tested on: CP329
Summary of the method: as §1

[8] = tested on: CP335
Summary of the method: as §1

[9] = tested on: DFO2036
Summary of the method: as §1

[10] = tested on: DIV14
Summary of the method: as §1

[11] = tested on: DIV17
Summary of the method: as §1

[12] = tested on: DIV30
Summary of the method: as §1

[13] = tested on: Dd2
Summary of the method: as §1

[14] = tested on: ECU
Summary of the method: as §1

[15] = tested on: FAB9
Summary of the method: as §1

[16] = tested on: GB4
Summary of the method: as §1

[17] = tested on: HB3
Summary of the method: as §1

[18] = tested on: ICS
Summary of the method: as §1

[19] = tested on: JCK
Summary of the method: as §1

[20] = tested on: N140
Summary of the method: as §1
Potency is the fitted concentration of half-maximal effect.

Structure (SMILES)	Potency [1]	Potency [2]	Potency [3]	Potency [4]	Potency [5]	Potency [6]	Potency [7]	Potency [8]	Potency [9]	Potency [10]	Potency [11]	Potency [12]	Potency [13]	Potency [14]	Potency [15]	Potency [16]	Potency [17]	Potency [18]	Potency [19]	Potency [20]
Cc1ccnc2c1NC(=O)c1cccnc1N2C1CC1	inactive	inactive	inactive	inactive	inactive	inactive	inactive	inactive	inactive	inactive	inactive	inactive	inactive	inactive	inactive	inactive	inactive	inactive	inactive	inactive
N=C(N)c1ccc(OCCCCCOc2ccc(C(=N)N)cc2)cc1	1120 nM (active)	1200 nM (active)	601 nM (active)	536 nM (active)	1350 nM (active)	1070 nM (active)	849 nM (active)	1350 nM (active)	1000 nM (active)	269 nM (active)	426 nM (active)	1690 nM (active)	501 nM (active)	2000 nM (active)	794 nM (active)	338 nM (active)	1260 nM (active)	1000 nM (active)	2510 nM (active)	1000 nM (active)
CCc1c2c(nc3ccc(OC(=O)N4CCC(N5CCCCC5)CC4)cc13)-c1cc3c(c(=O)n1C2)COC(=O)[C@]3(O)CC	inactive	inactive	inactive	inactive	inactive	inactive	inactive	inactive	inactive	inactive	inactive	inactive	inactive	inactive	inactive	inactive	inactive	inactive	inactive	inactive
Cc1nnc(NS(=O)(=O)c2ccc(N)cc2)s1	inactive	inactive	inactive	inactive	inactive	inactive	inactive	inactive	inactive	inactive	inactive	inactive	inactive	inactive	inactive	inactive	inactive	inactive	inactive	inactive
CN(C)c1ccc(C(=C2C=CC(=[N+](C)C)C=C2)c2ccc(N(C)C)cc2)cc1	178 nM (active)	675 nM (active)	953 nM (active)	338 nM (active)	953 nM (active)	478 nM (active)	601 nM (active)	301 nM (active)	199 nM (active)	478 nM (active)	601 nM (active)	478 nM (active)	158 nM (active)	355 nM (active)	355 nM (active)	239 nM (active)	631 nM (active)	251 nM (active)	631 nM (active)	355 nM (active)
COc1ncnc(NS(=O)(=O)c2ccc(N)cc2)c1OC	inactive	inactive	inactive	inactive	inactive	inactive	inactive	inactive	inactive	inactive	inactive	inactive	inactive	inactive	inactive	inactive	inactive	inactive	inactive	inactive
COc1cc(NCc2ccc3nc(N)nc(N)c3c2C)cc(OC)c1OC	178 nM (active)	478 nM (active)	426 nM (active)	601 nM (active)	849 nM (active)	953 nM (active)	379 nM (active)	151 nM (active)	355 nM (active)	169 nM (active)	239 nM (active)	4780 nM (active)	631 nM (active)	5 nM (active)	4.5 nM (active)	1.5 nM (active)	31.6 nM (active)	794 nM (active)	7080 nM (active)	447 nM (active)
N[C@@H](C(=O)N[C@@H]1C(=O)N2C(C(=O)O)=C(Cl)CS[C@H]12)c1ccccc1	inactive	inactive	inactive	inactive	inactive	inactive	inactive	inactive	inactive	inactive	inactive	inactive	inactive	inactive	inactive	inactive	inactive	inactive	inactive	inactive
COc1ccc2cc3[n+](cc2c1OC)CCc1cc2c(cc1-3)OCO2	562 nM (active)	1510 nM (active)	1350 nM (active)	757 nM (active)	1070 nM (active)	953 nM (active)	953 nM (active)	953 nM (active)	891 nM (active)	849 nM (active)	1070 nM (active)	1350 nM (active)	794 nM (active)	1410 nM (active)	708 nM (active)	675 nM (active)	1780 nM (active)	1120 nM (active)	3160 nM (active)	1260 nM (active)
O=NN(CCCl)C(=O)NC1CCCCC1	inactive	inactive	inactive	inactive	inactive	inactive	inactive	inactive	inactive	inactive	inactive	inactive	inactive	inactive	inactive	inactive	inactive	inactive	inactive	inactive
CN(CCOc1ccc(CC2SC(=O)NC2=O)cc1)c1ccccn1 (stereo not given)	inactive	inactive	inactive	inactive	inactive	inactive	inactive	inactive	inactive	inactive	inactive	inactive	inactive	inactive	inactive	inactive	inactive	inactive	inactive	inactive
NCCCC(O)(P(=O)(O)O)P(=O)(O)O	inactive	inactive	inactive	inactive	inactive	inactive	inactive	inactive	inactive	inactive	inactive	inactive	inactive	inactive	inactive	inactive	inactive	inactive	inactive	inactive

Source: PubChem BioAssay (NCATS)
